Reference: a collection of fitness landscapes (doi:10.1126/science.1257360)
Over roughly 140,000 sequences, “enrichment ratio after two sorts for PhoP signalling” has its median near 0; the highest 2% begin near 11. The full list was thinned out, with the highest values kept by preference.

B1: PhoQ; a variant is named by its letters at X, in order, P23837 (parent)
chain: MKKLLRLFFPLSLRVRFLLATAAVVLVLSLAYGMVALIGYSVSFDKTTFRLLRGESNLFYTLAKWENNKLHVELPENIDKQSPTMTLIYDENGQLLWAQRDVPWLMKMIQPDWLKSNGFHEIEADVNDTSLLLSGDHSIQQQLQEVREDDDDAEMTHSVAVNVYPATSRMPKLTIVVVDTIPVELKSSYMVWSWFIYVLSANLLLVIPLLWVAAWWSLRPIEALAKEVRELEEHNRELLNPATTRELTSLVRNLNRLLKSERERYDKYRTTLTDLTHSLKTPLXXLQXXLRSLRSEKMSVSDAEPVMLEQISRISQQIGYYLHRASMRGGTLLSRELHPVAPLLDNLTSALNKVYQRKGVNISLDISPEISFVGEQNDFVEVMGNVLDNACKYCLEFVEISARQTDEHLYIVVEDDGPGIPLSKREVIFDRGQRVDTLRPGQGVGLAVAREITEQYEGKIVAGESMLGGARMEVIFGRQHSAPKDE

Variants of: B1
Assay: enrichment ratio after two sorts for PhoP signalling (ratio (wild type AVST 3.29)); higher = more functional
Conditions: with PhoP (E. coli)

Variant	enrichment ratio
KHPW	≤ 0.25
MQFI	0.491
WDYP	≤ 0.25
ATVW	3.56
WCCW	≤ 0.25
MCYN	11.3
KCYM	≤ 0.25
MCYM	14.1
MLYN	1.73
KCYN	≤ 0.25
MLYM	8.36
QGPI	≤ 0.25
VQSP	≤ 0.25
FRQT	≤ 0.25
YETN	≤ 0.25
ACSK	4.64
ACGR	≤ 0.25
ACSM	13.2
ACSF	13.3
GKCK	≤ 0.25
TDGP	≤ 0.25
RGGM	≤ 0.25
NMRS	≤ 0.25
NMSA	≤ 0.25
HPHS	≤ 0.25

Variant	enrichment ratio
PTQE	≤ 0.25
RNQE	≤ 0.25
TIQC	0.791
YTQE	≤ 0.25
TQQE	44.9
GGQE	≤ 0.25
TKQE	16.5
AIQE	≤ 0.25
KMQE	≤ 0.25
TGQE	24.5
TIQE	15.1
LAQE	≤ 0.25
YCTL	0.295
YAID	≤ 0.25
WAIW	≤ 0.25
TIAS	11.1
HPPD	≤ 0.25
HRCR	≤ 0.25
RAAD	≤ 0.25
GWLP	≤ 0.25
FRVC	≤ 0.25
SNQE	18.7
KAQE	≤ 0.25
SQQE	≤ 0.25
SLQE	≤ 0.25

Variant	enrichment ratio
TLQE	11.7
KSQE	≤ 0.25
RSER	≤ 0.25
WLMW	≤ 0.25
YVFS	≤ 0.25
GCFM	≤ 0.25
EFLK	≤ 0.25
WILG	≤ 0.25
PFLG	≤ 0.25
TFFG	≤ 0.25
TFLG	11.8
TFTG	13.3
TFAG	2.03
VSRM	≤ 0.25
TEYG	1.95
LQQQ	≤ 0.25
TAQQ	32.8
KAGI	≤ 0.25
TAFP	0.47
NAGI	≤ 0.25
TAGI	13.1
YTNC	≤ 0.25
SRQY	≤ 0.25
TTNS	3.5
YTNY	≤ 0.25

Variant	enrichment ratio
STNY	14.2
SQFA	≤ 0.25
TTNY	25.4
TTYY	2.55
HVQK	≤ 0.25
PLIG	≤ 0.25
VDHE	≤ 0.25
NVTF	≤ 0.25
TMGF	13.3
TMTF	11.5
CFGF	≤ 0.25
AHGF	≤ 0.25
WITF	≤ 0.25
KCGF	≤ 0.25
VHGF	≤ 0.25
THGF	8.21
TGGF	15
AIGF	11.6
TMHF	1.51
WAVD	≤ 0.25
HSRC	≤ 0.25
RGHS	≤ 0.25
VKVV	≤ 0.25
MFSR	≤ 0.25
LVPR	≤ 0.25

Variant	enrichment ratio
GRNL	≤ 0.25
YHIC	≤ 0.25
PQKS	≤ 0.25
SIVS	4.88
TLGF	12.8
MNGF	3.05
TNHF	≤ 0.25
EYGF	≤ 0.25
TNGF	15.9
TVGF	18.5
NVGF	≤ 0.25
TVHF	≤ 0.25
EIGF	17.3
PLGF	≤ 0.25
SLGF	10.1
EEGF	≤ 0.25
EVNL	≤ 0.25
TCLE	≤ 0.25
KQLE	≤ 0.25
DCCE	≤ 0.25
THTS	1.63
SNKW	≤ 0.25
SQFG	≤ 0.25
TNNL	0.757
TLHF	≤ 0.25

Variant	enrichment ratio
TNGD	≤ 0.25
KAQF	≤ 0.25
TNGI	15.2
MNGI	5.05
TNGL	12.6
MNGL	9.61
TLQF	15.7
DQWL	≤ 0.25
LLTH	≤ 0.25
CFSY	≤ 0.25
QPRN	≤ 0.25
FNQY	≤ 0.25
DTFM	≤ 0.25
LQVE	≤ 0.25
AMMS	1.12
AMMV	21.8
AMMQ	13.1
AMMD	≤ 0.25
AMPV	≤ 0.25
ADMQ	≤ 0.25
NMMI	≤ 0.25
AMMI	15
AIMQ	≤ 0.25
GMVM	3.22
SNKV	≤ 0.25

Variant	enrichment ratio
QQCV	≤ 0.25
HHKS	≤ 0.25
ISVD	≤ 0.25
AFGA	≤ 0.25
NYGC	≤ 0.25
WHYL	≤ 0.25
FFWY	≤ 0.25
FFGY	≤ 0.25
QGPY	≤ 0.25
QGWY	75.8
QPGY	≤ 0.25
QGGY	14.3
TQGM	14.5
MEIM	48.5
SAIM	11.6
SAWM	3.72
TQWM	≤ 0.25
NAIM	≤ 0.25
AGRM	≤ 0.25
AGIM	11.8
MMIM	≤ 0.25
TQRM	≤ 0.25
AGDM	≤ 0.25
QEIM	≤ 0.25
GPHN	≤ 0.25

Variant	enrichment ratio
RDSY	≤ 0.25
HQTV	≤ 0.25
ISLP	≤ 0.25
DTRI	1.89
VMYN	≤ 0.25
SEIM	15.1
SGDM	≤ 0.25
SGIM	23.7
STIM	15.3
RGIM	≤ 0.25
TGIM	≤ 0.25
ITIM	≤ 0.25
SRIM	13.7
YTIM	1.25
SGRM	≤ 0.25
KYIM	≤ 0.25
SEWM	3.99
NCFV	≤ 0.25
ACCP	≤ 0.25
AHDV	≤ 0.25
